Measured values reported in PubChem BioAssay AID1159580 (chemical genetic matrix, 2015).
About 2,000 (36%) of roughly 5,500 compounds were called active. About 18% were inconclusive and are not listed. Rule as the data show it: active = normalized growth mostly below about 0.91 (no sharp cut-off); inconclusive = no clear call, values can overlap the other calls; inactive = mostly above about 0.92. Some of the results follow.

Test: chemical genetic growth profiling, strain panel (AID 1159580);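 also: tested at 20 µM; growth read once vehicle control cultures reached saturation at 30 °C; 1 = growth at the plate median or of vehicle wells; lower values mean less growth of the strain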
Conditions: growth OD

Measured: normalized growth

CCC(N)C(O)c1ccc(O)c(O)c1 (configuration not stated)
inactive: S. cerevisiae deletion strains, locus YJR075W, strain HOC1, active compounds read low 1.01 | S. cerevisiae deletion strains, locus YKL009W, strain mrt4, active compounds read low 0.996 | S. cerevisiae deletion strains, locus YKL068W, active compounds read low 0.993 | S. cerevisiae deletion strains, locus YKL085W, strain MDH1 (second series), active compounds read low 0.985 | S. cerevisiae deletion strains, locus YKL085W, strain MDH1, active compounds read low 0.985 | S. cerevisiae deletion strains, locus YKL160W, strain elf1, active compounds read low 0.999 | S. cerevisiae deletion strains, locus YKL190W, strain CNB1, active compounds read low 1.01 | S. cerevisiae deletion strains, locus YKR001C, strain vps1, active compounds read low 0.99 | S. cerevisiae deletion strains, locus YKR026C, strain gcn3, active compounds read low 0.973 | S. cerevisiae deletion strains, locus YKR091W, strain srl3, active compounds read low 0.993 | S. cerevisiae deletion strains, locus YLL001W, strain dnm1, active compounds read low 1 | S. cerevisiae deletion strains, locus YLL026W, active compounds read low 0.984 | S. cerevisiae deletion strains, locus YLL041C, strain sdh2, active compounds read low 1 | S. cerevisiae deletion strains, locus YLR027C, strain aat2, active compounds read low 0.988 | S. cerevisiae deletion strains, locus YLR039C, strain RIC1, active compounds read low 1.06 | S. cerevisiae deletion strains, locus YLR058C, strain SHM2, active compounds read low 1.02 | S. cerevisiae deletion strains, locus YLR102C, strain apc9, active compounds read low 0.983 | S. cerevisiae deletion strains, locus YLR113W, strain HOG1, active compounds read low 0.998 | S. cerevisiae deletion strains, locus YLR221C, strain rsa3, active compounds read low 1 | S. cerevisiae deletion strains, locus YLR258W, strain gsy2, active compounds read low 0.993 | S. cerevisiae deletion strains, locus YLR262C, strain YPT6 (second series), active compounds read low 0.996 | S. cerevisiae deletion strains, locus YLR262C, strain YPT6, active compounds read low 1.05 | S. cerevisiae deletion strains, locus YLR268W, strain sec22, active compounds read low 0.928 | S. cerevisiae deletion strains, locus YLR320W, strain mms22, active compounds read low 0.99 | S. cerevisiae deletion strains, locus YLR330W, strain CHS5, active compounds read low 1.01 | S. cerevisiae deletion strains, locus YLR342W, strain FKS1 (second series), active compounds read low 0.989 | S. cerevisiae deletion strains, locus YLR342W, strain FKS1, active compounds read low 0.995 | S. cerevisiae deletion strains, locus YLR357W, strain rsc2, active compounds read low 0.979 | S. cerevisiae deletion strains, locus YLR370C, strain arc18, active compounds read low 0.989 | S. cerevisiae deletion strains, locus YLR371W, strain rom2, active compounds read low 0.977 | S. cerevisiae deletion strains, locus YLR384C, strain iki3, active compounds read low 0.997 | S. cerevisiae deletion strains, locus YLR418C, strain cdc73, active compounds read low 1.01 | S. cerevisiae deletion strains, locus YML016C, strain PPZ1, active compounds read low 1.01 | S. cerevisiae deletion strains, locus YML032C, strain rad52, active compounds read low 0.972 | S. cerevisiae deletion strains, locus YML120C, strain ndi1, active compounds read low 1.01 | S. cerevisiae deletion strains, locus YML124C, strain tub3, active compounds read low 0.991 | S. cerevisiae deletion strains, locus YMR058W, strain fet3, active compounds read low 0.987 | S. cerevisiae deletion strains, locus YMR078C, strain ctf18, active compounds read low 0.977 | S. cerevisiae deletion strains, locus YMR125W, strain sto1, active compounds read low 0.964 | S. cerevisiae deletion strains, locus YMR129W, active compounds read low 1 | S. cerevisiae deletion strains, locus YMR205C, strain PFK2, active compounds read low 0.97 | S. cerevisiae deletion strains, locus YMR223W, strain ubp8, active compounds read low 1.02 | S. cerevisiae deletion strains, locus YMR231W, strain pep5, active compounds read low 0.996 | S. cerevisiae deletion strains, locus YMR263W, strain SAP30, active compounds read low 1.01 | S. cerevisiae deletion strains, locus YMR307W, strain GAS1, active compounds read low 1.01 | S. cerevisiae deletion strains, locus YNL067W, strain RPL9B, active compounds read low 0.993 | S. cerevisiae deletion strains, locus YNL071W, strain lat1, active compounds read low 0.991 | S. cerevisiae deletion strains, locus YNL128W, strain TEP1, active compounds read low 1.02 | S. cerevisiae deletion strains, locus YNL153C, strain GIM3, active compounds read low 0.985 | S. cerevisiae deletion strains, locus YNL183C, strain NPR1, active compounds read low 0.968 | S. cerevisiae deletion strains, locus YNL209W, strain ssb2, active compounds read low 1 | S. cerevisiae deletion strains, locus YNL233W, strain BNI4, active compounds read low 0.992 | S. cerevisiae deletion strains, locus YNL248C, strain rpa49, active compounds read low 1.01 | S. cerevisiae deletion strains, locus YNL250W, strain rad50, active compounds read low 0.988 | S. cerevisiae deletion strains, locus YNL271C, strain bni1, active compounds read low 0.99 | S. cerevisiae deletion strains, locus YNL298W, strain CLA4, active compounds read low 0.993 | S. cerevisiae deletion strains, locus YNL307C, strain MCK1, active compounds read low 1 | S. cerevisiae deletion strains, locus YNL322C, strain KRE1 (second series), active compounds read low 0.985 | S. cerevisiae deletion strains, locus YNL322C, strain KRE1, active compounds read low 1.01 | S. cerevisiae deletion strains, locus YNR049C, strain mso1, active compounds read low 0.995 | S. cerevisiae deletion strains, locus YNR052C, strain pop2, active compounds read low 0.997 | S. cerevisiae deletion strains, locus YOL006C, strain TOP1, active compounds read low 1.05 | S. cerevisiae deletion strains, locus YOL012C, strain htz1 0.91 | S. cerevisiae deletion strains, locus YOL147C, strain pex11, active compounds read low 0.991 | S. cerevisiae deletion strains, locus YOR001W, strain rrp6, active compounds read low 1 | S. cerevisiae deletion strains, locus YOR061W, strain CKA2, active compounds read low 1.02 | S. cerevisiae deletion strains, locus YOR069W, strain VPS5, active compounds read low 1.01 | S. cerevisiae deletion strains, locus YOR070C, strain gyp1, active compounds read low 0.991 | S. cerevisiae deletion strains, locus YOR080W, strain dia2, active compounds read low 0.986 | S. cerevisiae deletion strains, locus YOR083W, strain WHI5, active compounds read low 1.01 | S. cerevisiae deletion strains, locus YOR106W, strain vam3, active compounds read low 0.997 | S. cerevisiae deletion strains, locus YOR136W, strain idh2, active compounds read low 0.989 | S. cerevisiae deletion strains, locus YOR144C, strain elg1, active compounds read low 0.986 | S. cerevisiae deletion strains, locus YOR184W, strain ser1, active compounds read low 1 | S. cerevisiae deletion strains, locus YOR231W, strain MKK1, active compounds read low 1.02 | S. cerevisiae deletion strains, locus YOR265W, strain rbl2, active compounds read low 0.99 | S. cerevisiae deletion strains, locus YOR270C, strain vph1, active compounds read low 1.02 | S. cerevisiae deletion strains, locus YOR290C, strain snf2, active compounds read low 0.987 | S. cerevisiae deletion strains, locus YOR316C, strain cot1, active compounds read low 0.989 | S. cerevisiae deletion strains, locus YPL051W, strain arl3, active compounds read low 0.983 | S. cerevisiae deletion strains, locus YPL055C, strain LGE1, active compounds read low 1.03 | S. cerevisiae deletion strains, locus YPL078C, strain atp4, active compounds read low 0.996 | S. cerevisiae deletion strains, locus YPL106C, strain sse1, active compounds read low 0.94 | S. cerevisiae deletion strains, locus YPL240C, strain hsp82, active compounds read low 1.01 | S. cerevisiae deletion strains, locus YPL241C, strain CIN2, active compounds read low 1.01 | S. cerevisiae deletion strains, locus YPL256C, strain CLN2, active compounds read low 1.01 | S. cerevisiae deletion strains, locus YPR119W, strain clb2, active compounds read low 0.981 | S. cerevisiae deletion strains, locus YPR141C, strain kar3, active compounds read low 0.984 | S. cerevisiae deletion strains, locus YPR163C, strain tif3, active compounds read low 0.996 | S. cerevisiae deletion strains, locus YPR167C, strain met16, active compounds read low 0.99 | S. cerevisiae deletion strains, strain wtn01, active compounds read low 0.979 | S. cerevisiae strains, strain wild type, active compounds read low 1.02
